Each structure is given as a SMILES string. Records with an inconclusive call do not appear. Active and inactive are the calls of the source. The call rests on the fitted dose curve; in most records, active means well fitted curve in the direction sought with a large enough effect; inconclusive means small, poorly fitted or top-dose-only effect, or another doubt; inactive means no such curve, though single readings can be large; an effect the other way counts as inactive or inconclusive.

A short description of assay [1]: Quantitative High-Throughput drug screen in 47 multiple myeloma cell lines against the NCATS MIPE library collection: KMS12BM_JCRB cell viability assay (AID 1918971). Further: nearly all actives have a fitted effect of over 35% in size. An outline of the steps: (§1)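 qHTS of the MIPE 4.0 collection: 500 myeloma cells/well, 48 h drug exposure at 37C in 5% CO2, then CellTiter-Glo for 5 min at room temperature before luminescence reading.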

Assay [2] is described as follows: Quantitative High-Throughput drug screen in 47 multiple myeloma cell lines against the NCATS MIPE library collection: MMM1_PLB cell viability assay (AID 1918976). Further: nearly all actives have a fitted effect of over 35% in size. Summed up:
(§2)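 Plated at 500 cells per well, myeloma lines received MIPE 4.0 compounds by pin tool. Following 48 h culture at 37 °C, CellTiter-Glo luminescence gave viability relative to DMSO and media-only controls.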

A short description of assay [3]: Quantitative High-Throughput drug screen in 47 multiple myeloma cell lines against the NCATS MIPE library collection: NCIH929_DSMZ cell viability assay (AID 1918978). Further: nearly all actives have a fitted effect of over 35% in size. Summed up: as §2
The nature of assay [4]: Quantitative High-Throughput drug screen in 47 multiple myeloma cell lines against the NCATS MIPE library collection: OCIMY1_PLB cell viability assay (AID 1918979). Further: nearly all actives have a fitted effect of over 35% in size. On viability: series mostly up to about 46 µM. Summed up:
as §2

A short description of assay [5]: Quantitative High-Throughput drug screen in 47 multiple myeloma cell lines against the NCATS MIPE library collection: MM1S_ATCC cell viability assay (AID 1918980). Further: nearly all actives have a fitted effect of over 45% in size. An outline of the steps:
as §2

A short description of assay [6]: Quantitative High-Throughput drug screen in 47 multiple myeloma cell lines against the NCATS MIPE library collection: MM1R_ATCC cell viability assay (AID 1918981). Further: nearly all actives have a fitted effect of over 35% in size. Summed up: as §2
Assay [7] can be described thus: Quantitative High-Throughput drug screen in 47 multiple myeloma cell lines against the NCATS MIPE library collection: KMS12PE_JCRB cell viability assay (AID 1918972). Further: nearly all actives have a fitted effect of over 30% in size. On viability: series mostly up to about 46 µM. An outline of the steps: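 We plated 500 myeloma cells per well, pinned in MIPE 4.0 compounds, and incubated for 48 hours at 37C. ATP was then quantified with CellTiter-Glo, with DMSO and media-only wells defining 100% and 0%.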

Assay [8] is described as follows: Quantitative High-Throughput drug screen in 47 multiple myeloma cell lines against the NCATS MIPE library collection: KMS20_JCRB cell viability assay (AID 1918973). Further: nearly all actives have a fitted effect of over 45% in size. Summed up: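 CellTiter-Glo ATP luminescence gave viability after 48 h compound treatment at 37C of 500 multiple myeloma cells per well. Normalisation used DMSO-only wells as 100% and media-only wells as 0% viability; primary qHTS of approved and investigational drugs.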

Assay [9] in a line: Quantitative High-Throughput drug screen in 47 multiple myeloma cell lines against the NCATS MIPE library collection: KMS26_JCRB cell viability assay (AID 1918975). Further: nearly all actives have a fitted effect of over 45% in size. Summed up: as §1
Assay [10] in a line: Quantitative High-Throughput drug screen in 47 multiple myeloma cell lines against the NCATS MIPE library collection: MOLP8_DSMZ cell viability assay (AID 1918977). Further: nearly all actives have a fitted effect of over 45% in size. An outline of the steps: as §2
Potency means the concentration at half of the fitted maximal effect.

For the molecule `COc1ccc(-c2c(-c3ccc(O)cc3O)n[nH]c2C)cc1`, the Potency in assay [1] is 27 µM (active); in assay [2] it was 42.9 µM (active); in assay [3], 19.1 µM (active); in assay [6], 38.2 µM (active). The Potency entry in assay [4] and in assay [5] was “inactive” in each case.

As for `Oc1cccc(-c2nc(N3CCOCC3)c3oc4ncccc4c3n2)c1`, the Potency is 0.121 µM (active) in [7]; 0.152 µM (active) in [8]; 0.215 µM (active) in assay [9]; 0.0152 µM (active) in assay [10]; 0.0191 µM (active) in assay [3]; 0.0679 µM (active) in assay [5]. Also, the Potency in assay [6] is 0.0679 µM (active).

Turning to `O=C(Nc1cccnc1)N1CCC(Cc2cccc(Oc3ccc(C(F)(F)F)cn3)c2)CC1`, the Potency in assay [1] is 13.2 µM (active); in [7] it was 16.6 µM (active); in [5] it was 14.8 µM (active); in assay [6], 13.2 µM (active).

On to `NS(=O)(=O)c1cc2c(cc1Cl)NC=NS2(=O)=O`, for which the Potency entry in [7], in assay [8], in assay [9], in assay [10] and in assay [6] was “inactive” each time.

Regarding `CCN(c1ccccc1)c1cc(NC)[n+](C)c(C)n1`, the Potency in [1] is 14.8 µM (active); in assay [6] it was 16.6 µM (active). Also, the Potency entry in assay [8], in [3] and in assay [4] was “inactive” each time.

`COc1cc(Nc2ncc3c(n2)-c2ccc(Cl)cc2C(c2c(F)cccc2OC)=NC3)ccc1C(=O)O`: the Potency entry in [1], in [3], in assay [4] and in assay [6] was “inactive” throughout.

For the molecule `c1ccc([C@H]2CN3CCSC3=N2)cc1`, the Potency result in assay [1], in assay [9], in assay [3], in assay [4] and in [6] was “inactive” each time.

For `NC(=O)c1ccc(-c2nc(-c3ccc4c(c3)OCO4)c(-c3ccccn3)[nH]2)cc1`, the Potency entry in assay [7], in assay [8], in assay [10], in assay [3], in assay [4] and in [5] was “inactive” throughout. For the same molecule, the Potency in [6] was 7.43 µM (active).

With `Cn1cnc([N+](=O)[O-])c1Sc1ncnc2nc[nH]c12`, the Potency result in [1], in [10] and in assay [4] was “inactive” throughout. In addition, in assay [3], the Potency is 16.6 µM (active).

As to `CC(c1cc2ccccc2s1)N(O)C(N)=O` (centres undefined), the Potency entry in [7], in [8], in [9], in assay [3], in assay [4] and in [5] was “inactive” in each case. Also, in assay [6], the Potency entry is “inactive”.

As to `CCOC(=O)C1=C[C@]2(CC)CCCN3CCc4c(n1c1ccccc41)[C@@H]32`, the Potency is 10.5 µM (active) in [7]; 5.9 µM (active) in [8]; 26.4 µM (active) in assay [9]; 8.33 µM (active) in [3]; 11.8 µM (active) in assay [5]; 11.8 µM (active) in assay [6].

Turning to `COc1ccc(CCN2CCN(CCCc3ccccc3)CC2)cc1OC`, the Potency entry in [1], in [3] and in assay [6] was “inactive” in each case.

With `Cc1c(C)c2c(c(C)c1O)CCC(C)(COc1ccc(CC3SC(=O)NC3=O)cc1)O2` (centres undefined), the Potency entry in assay [1], in assay [10], in [4] and in [6] was “inactive” each time.

Take `CN(C(=O)c1ccc(F)cc1C(F)(F)F)C1CCN(c2nnc(-c3ccnn3C)c3ccccc23)CC1`: the Potency entry in assay [1] is “inactive”. The Potency in assay [8] was 10.5 µM (active).

Turning to `CCn1c(-c2nonc2N)nc2c(C#CC(C)(C)O)ncc(OC[C@H]3CCCNC3)c21`, the Potency in assay [1] is 14.8 µM (active); in [3], 0.0209 µM (active); in [4], 4.18 µM (active); in [5] it was 0.0264 µM (active); in assay [6] it was 0.0418 µM (active).

For the molecule `Nc1nc2[nH]cc(CCc3ccc(C(=O)N[C@@H](CCC(=O)O)C(=O)O)cc3)c2c(=O)[nH]1`, the Potency was 1.32 µM (active) in assay [7] and 2.09 µM (active) in assay [2]. The Potency entry in assay [8], in assay [3], in [4] and in assay [6] was “inactive” throughout.

Turning to `Cc1n[nH]c(C)c1Cc1sc2c(c1C(=O)N1C[C@H](O)CO1)c(=O)n(C)c(=O)n2CC(C)C`, the results for the Potency in [1], in assay [10] and in assay [5] were 2.64 µM (active), 0.935 µM (active) and 11.8 µM (active), respectively. For the same molecule, the Potency result in [3], in assay [4] and in assay [6] was “inactive” each time.

Turning to `CCCS(=O)(=O)Nc1ccc(F)c(C(=O)c2c[nH]c3ncc(-c4ccc(Cl)cc4)cc23)c1F`, the Potency in [1] was 20.9 µM (active); in assay [2], 26.4 µM (active); in assay [5], 7.43 µM (active).

As for `C[C@]12CC[C@H](O)CC1=CC[C@@H]1[C@H]2CC[C@]2(C)C(c3cccnc3)=CC[C@H]12`, the Potency result in assay [7], in [8], in [9], in assay [4] and in assay [6] was “inactive” throughout.

Turning to `Clc1cccc(Cl)c1NC1=NCCN1`, the Potency result in [7], in assay [8], in [10], in assay [3] and in assay [4] was “inactive” throughout. Further, the Potency in assay [5] was 18.7 µM (active).

Take `CS(=O)(=O)c1cccc(CNc2nc(Nc3ccc4c(c3)CCC(=O)N4)ncc2C(F)(F)F)c1`: the Potency was 4.69 µM (active) in assay [7]; 14.8 µM (active) in assay [8]; 18.7 µM (active) in assay [9]; 10.5 µM (active) in assay [3]; 16.6 µM (active) in assay [4]; 18.7 µM (active) in [5]. The Potency in assay [6] was 20.9 µM (active).

Regarding `O=S(=O)(N=Cc1c(O)ccc2ccccc12)c1cccs1`, the Potency result in assay [1], in assay [4] and in [6] was “inactive” in each case. Also, the Potency is 0.833 µM (active) in assay [8], 4.69 µM (active) in assay [3] and 0.0209 µM (active) in assay [5].

Take `Cc1ccccc1C(C(=O)NC1CCCC1)N(C(=O)Cn1cnc2ccccc21)c1cccc(F)c1` (centres undefined): the Potency in assay [1] was 14.8 µM (active); in assay [2], 16.6 µM (active); in [3], 18.7 µM (active); in [5] it was 18.7 µM (active). Moreover, the Potency result in assay [4] and in assay [6] was “inactive” each time.

For the molecule `O=c1[nH]c(-c2ccc(C(F)(F)F)cc2)nc2c1CSCC2`, the Potency entry in assay [7], in assay [8] and in [10] was “inactive” in each case. For the same molecule, the Potency in assay [3] and in [5] was 18.7 µM (active) each time.
